The source of these data is PubChem BioAssay (EPA / NIEHS).

The nature of assay [1]: ATG_NF_kB_CIS: Attagene CIS-FACTORIAL HepG2 Assay for human Nuclear Factor Kappa B (NF-kB) (AID 2282991; active = hit-call score of the fitted dose curve at least 0.9, where 1 is the maximum; inactive = score below 0.9). The following applies: HepG2 Attagene cis-factorial NF-kB reporter mRNA; actives raise or lower the signal. An outline of the steps:
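After 24 h compound incubation, transfected HepG2 cells yield total RNA; reporter cDNA is PCR-amplified, end-labelled with 6-FAM, HpaI-digested and analysed on a genetic analyser. Endogenous factor activity, DMSO-referenced bidirectional fit.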

A short description of assay [2]: ATG_NRF2_ARE_CIS: Attagene CIS-FACTORIAL HepG2 Assay for human Nuclear Factor Erythroid 2 Related Factor 2 (NFR2) response to Antioxidant Response Elements (ARE) (AID 2282992; active = hit-call score of the fitted dose curve at least 0.9, where 1 is the maximum; inactive = score below 0.9). The following applies: HepG2 Attagene ARE/NRF2 reporter, transcription factor activity; actives raise or lower the signal. The gist of the method: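 Endogenous transcription factor activity read out as reporter transcript levels (RT-PCR plus capillary electrophoresis, fluorescence) in transiently transfected HepG2 cells. Measured at 24 h after dosing; gain or loss of signal fitted versus DMSO.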

Assay [3] is described as follows: ATG_Oct_MLP_CIS: Attagene CIS-FACTORIAL HepG2 Assay for human Octamer-Binding Transcription Factor (Oct) (AID 2282993; active = hit-call score of the fitted dose curve at least 0.9, where 1 is the maximum; inactive = score below 0.9). The following applies: HepG2 Attagene cis-factorial Oct reporter, mRNA; actives raise or lower the signal. The gist of the method: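 Readout is reporter transcript level from RT-PCR with fluorescent primer extension and capillary electrophoresis, fitted in both directions against DMSO. Transfected HepG2 reporter units report endogenous factor activity after 24 h dosing.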

In assay [4] the target is Cellular tumor antigen p53 (Homo sapiens) (UniProt P04637). Description: ATG_p53_CIS: Attagene CIS-FACTORIAL HepG2 Assay for human p53 Transcription Factor (AID 2282994; active = hit-call score of the fitted dose curve at least 0.9, where 1 is the maximum; inactive = score below 0.9). The following applies: HepG2 p53 cis-element reporter, Attagene mRNA; actives raise or lower the signal. An outline of the steps:
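Endogenous p53 activity read in transiently transfected HepG2 from a cis-element-driven reporter transcript after 24 h exposure. RNA reverse-transcribed, PCR-amplified, fluorescently labelled and sized by capillary electrophoresis; gain or loss fitted against DMSO baseline.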

Assay [5] concerns the target human Peroxisome Proliferator-activated Receptor alpha (PPARa), PPARA (gene 5465) (UniProt Q07869). The experiment in a line: ATG_PPARa_TRANS: Attagene TRANS-FACTORIAL HepG2 Assay for human Peroxisome Proliferator-activated Receptor alpha (PPARa) (AID 2283001). The gist of the method:
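Transient HepG2 transfection, GAL4-UAS reporters, NR-Gal4 chimeras; 24 h compound exposure. Readout: reporter transcripts by RT-PCR, 6-FAM primer extension, HpaI digest, capillary electrophoresis. Positive direction vs DMSO baseline.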

In assay [6] the target is human Retinoic Acid Receptor beta (RARb), RARB (gene 5915) (UniProt P10826). The experiment in a line: ATG_RARb_TRANS: Attagene TRANS-FACTORIAL HepG2 Assay for human Retinoic Acid Receptor beta (AID 2283004). The gist of the method: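 Fluorescent capillary-electrophoresis detection of GAL4-UAS reporter mRNA defines the endpoint, with induction over DMSO-treated wells scored as activity. Transiently transfected human hepatoma HepG2 cells expressing exogenous NR–Gal4 proteins are exposed to test chemicals for 24 h.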
Chain of human Retinoic Acid Receptor beta (RARb), RARB (gene 5915) (P10826 whole entry, looked up, the tested form may be a part): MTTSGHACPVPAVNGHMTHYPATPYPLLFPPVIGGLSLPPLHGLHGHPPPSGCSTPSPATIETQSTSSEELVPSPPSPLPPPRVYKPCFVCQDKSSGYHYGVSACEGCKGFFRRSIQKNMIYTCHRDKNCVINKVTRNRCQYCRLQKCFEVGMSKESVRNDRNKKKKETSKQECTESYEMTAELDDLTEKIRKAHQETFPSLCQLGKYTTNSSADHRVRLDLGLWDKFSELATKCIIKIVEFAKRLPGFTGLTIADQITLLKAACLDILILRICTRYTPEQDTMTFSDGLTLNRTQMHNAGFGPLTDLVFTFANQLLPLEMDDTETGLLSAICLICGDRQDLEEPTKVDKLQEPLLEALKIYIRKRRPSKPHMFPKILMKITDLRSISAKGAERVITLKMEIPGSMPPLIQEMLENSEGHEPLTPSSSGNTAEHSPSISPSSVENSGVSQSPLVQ

Assay [7] addresses Retinoic acid receptor alpha (Homo sapiens) (UniProt P10276). Description: ATG_RARa_TRANS: Attagene TRANS-FACTORIAL HepG2 Assay for human Retinoic Acid Receptor alpha (RARa) (AID 2283005). The gist of the method:
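HepG2 transiently transfected with multiplex GAL4-UAS reporter units including a human RARa–GAL4 chimera; 24 h compound exposure. Reporter mRNA quantified by RT-PCR, 6-FAM labeling and capillary electrophoresis; gain of signal versus DMSO.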

For assay [8], the target named is Peroxisome proliferator-activated receptor gamma (Homo sapiens) (UniProt P37231). Description: ATG_PPARg_TRANS: Attagene TRANS-FACTORIAL HepG2 Assay for human Peroxisome Proliferator-activated Receptor-gamma (PPARg) (AID 2283007). An outline of the steps:
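Liver-derived HepG2 cells expressing an exogenous NR-Gal4 chimera alongside GAL4-UAS reporter genes; 24 h exposure. Fluorescence of reporter RT-PCR products, separated by capillary electrophoresis, gives mRNA induction relative to DMSO.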

In assay [9] the target is human Retinoic Acid Receptor gamma (RARg), RARG (gene 5916) (UniProt P13631). The experiment in a line: ATG_RARg_TRANS: Attagene TRANS-FACTORIAL HepG2 Assay for human Retinoic Acid Receptor gamma (RARg) (AID 2283009). The gist of the method:
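Readout: reporter transcript levels via RT-PCR, 6-FAM primer-extension labelling, HpaI digestion and capillary electrophoresis. Cells: HepG2 carrying transfected RARg-GAL4 chimera plus UAS reporter set. Dosing 24 h; DMSO negative control.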

Assay [10] deals with Retinoic acid receptor RXR-alpha (Homo sapiens) (UniProt P19793). Description: ATG_RXRa_TRANS: Attagene TRANS-FACTORIAL HepG2 Assay for human Retinoid X Receptor alpha (RXRa) (AID 2283012). An outline of the steps:
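Read-out: fluorescent reporter-transcript fragments quantified by capillary electrophoresis after RT-PCR. Transiently transfected HepG2 cells carrying GAL4-UAS reporters and NR-GAL4 chimeras were exposed to chemical for 24 h; activity scored as increase over DMSO.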

Assay [11] concerns the target Nuclear receptor subfamily 1 group I member 2 (Homo sapiens) (UniProt O75469). The experiment in a line: ATG_PXR_TRANS: Attagene TRANS-FACTORIAL HepG2 Assay for human Pregnane X Receptor (PXR) (AID 2283008). The gist of the method:
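Transactivation by exogenous PXR–GAL4 fusion measured as reporter transcript induction after 24 h compound treatment of transfected human HepG2 cells. Read-out via RT-PCR and capillary electrophoresis of labelled fragments, fitted upward relative to DMSO.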

Assay [12] addresses human Peroxisome Proliferator-activated Receptor delta (PPARd), PPARD (gene 5467) (UniProt Q03181). Description: ATG_PPARd_TRANS: Attagene TRANS-FACTORIAL HepG2 Assay for human Peroxisome Proliferator-activated Receptor delta (PPARd) (AID 2283002). The gist of the method:
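HepG2 cells transiently transfected with GAL4-UAS multiplexed reporter units driven by exogenous chimeric NR-GAL4 proteins; 24 h compound exposure. Reporter mRNA measured by RT-PCR, 6-FAM primer extension, HpaI digestion and capillary electrophoresis; gain of signal fitted relative to DMSO.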

The target of assay [13] is human RAR-related Orphan Receptor gamma (RORg), RORC (gene 6097) (UniProt P51449). The experiment in a line: ATG_RORg_TRANS: Attagene TRANS-FACTORIAL HepG2 Assay for human RAR-related Orphan Receptor gamma (RORg) (AID 2283011). An outline of the steps:
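Chimeric RORg-Gal4 transactivation in transfected HepG2; 24 h exposure; RT-PCR/capillary electrophoresis readout of reporter mRNA, DMSO baseline.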

The target in assay [14] is human RAR-related Orphan Receptor beta (RORb), RORB (gene 6096) (UniProt Q92753). Description: ATG_RORb_TRANS: Attagene TRANS-FACTORIAL HepG2 Assay for human RAR-related Orphan Receptor beta (RORb) (AID 2283010). An outline of the steps:
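HepG2, transient MRTU transfection (GAL4-UAS reporters, exogenous NR-Gal4 chimeras); 24 h compound exposure; total RNA → RT-PCR → 6-FAM primer extension → HpaI digest → CE fluorescence. Positive direction vs DMSO baseline.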

Inconclusive results are not listed. Activity calls are given as the source filed them. The calls were made as follows, unless noted: active = hit-call score of the fitted dose curve at least 0.9, where 1 is the maximum; inconclusive = response in the unintended direction; inactive = score below 0.9.

Chain of human Peroxisome Proliferator-activated Receptor delta (PPARd), PPARD (gene 5467) (Q03181 whole entry, looked up, the tested form may be a part): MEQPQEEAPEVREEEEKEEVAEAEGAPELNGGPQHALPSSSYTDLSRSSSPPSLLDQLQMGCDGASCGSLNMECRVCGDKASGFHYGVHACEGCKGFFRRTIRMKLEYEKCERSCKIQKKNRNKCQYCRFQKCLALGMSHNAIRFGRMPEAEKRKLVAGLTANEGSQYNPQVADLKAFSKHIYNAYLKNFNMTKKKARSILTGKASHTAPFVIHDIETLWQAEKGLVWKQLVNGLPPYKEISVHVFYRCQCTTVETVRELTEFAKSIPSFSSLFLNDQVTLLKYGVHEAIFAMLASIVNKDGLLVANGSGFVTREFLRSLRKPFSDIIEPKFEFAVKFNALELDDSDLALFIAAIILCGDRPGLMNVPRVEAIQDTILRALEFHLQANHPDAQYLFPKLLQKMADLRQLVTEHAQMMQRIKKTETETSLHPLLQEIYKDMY
Chain of Retinoic acid receptor RXR-alpha (Homo sapiens) (P19793 whole entry, looked up, the tested form may be a part): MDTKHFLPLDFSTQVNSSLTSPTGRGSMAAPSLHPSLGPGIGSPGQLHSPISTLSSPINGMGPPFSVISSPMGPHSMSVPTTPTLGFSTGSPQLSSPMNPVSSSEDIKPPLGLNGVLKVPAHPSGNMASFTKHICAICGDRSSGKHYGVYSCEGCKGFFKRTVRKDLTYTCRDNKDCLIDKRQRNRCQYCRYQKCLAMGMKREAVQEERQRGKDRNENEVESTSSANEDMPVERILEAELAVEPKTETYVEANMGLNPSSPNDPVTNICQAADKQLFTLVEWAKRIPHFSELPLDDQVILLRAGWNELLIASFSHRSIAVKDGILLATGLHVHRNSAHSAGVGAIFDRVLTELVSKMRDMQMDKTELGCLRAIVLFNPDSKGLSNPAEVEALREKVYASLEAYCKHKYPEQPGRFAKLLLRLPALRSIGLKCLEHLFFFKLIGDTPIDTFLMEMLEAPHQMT
Chain of human RAR-related Orphan Receptor gamma (RORg), RORC (gene 6097) (P51449 whole entry, looked up, the tested form may be a part): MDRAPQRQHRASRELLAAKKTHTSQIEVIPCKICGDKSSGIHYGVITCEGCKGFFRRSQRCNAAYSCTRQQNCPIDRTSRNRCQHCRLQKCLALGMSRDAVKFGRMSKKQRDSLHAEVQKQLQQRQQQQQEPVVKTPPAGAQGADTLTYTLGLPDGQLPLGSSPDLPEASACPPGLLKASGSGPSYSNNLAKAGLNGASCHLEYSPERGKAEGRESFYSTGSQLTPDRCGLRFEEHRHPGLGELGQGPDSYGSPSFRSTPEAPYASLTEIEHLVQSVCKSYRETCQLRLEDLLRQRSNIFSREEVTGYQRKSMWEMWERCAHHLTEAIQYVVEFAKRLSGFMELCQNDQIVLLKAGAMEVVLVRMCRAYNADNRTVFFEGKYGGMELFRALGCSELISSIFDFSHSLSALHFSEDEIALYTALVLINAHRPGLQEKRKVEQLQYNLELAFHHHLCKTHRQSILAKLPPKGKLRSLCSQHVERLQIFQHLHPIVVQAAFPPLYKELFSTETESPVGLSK
Chain of Nuclear receptor subfamily 1 group I member 2 (Homo sapiens) (O75469 whole entry, looked up, the tested form may be a part): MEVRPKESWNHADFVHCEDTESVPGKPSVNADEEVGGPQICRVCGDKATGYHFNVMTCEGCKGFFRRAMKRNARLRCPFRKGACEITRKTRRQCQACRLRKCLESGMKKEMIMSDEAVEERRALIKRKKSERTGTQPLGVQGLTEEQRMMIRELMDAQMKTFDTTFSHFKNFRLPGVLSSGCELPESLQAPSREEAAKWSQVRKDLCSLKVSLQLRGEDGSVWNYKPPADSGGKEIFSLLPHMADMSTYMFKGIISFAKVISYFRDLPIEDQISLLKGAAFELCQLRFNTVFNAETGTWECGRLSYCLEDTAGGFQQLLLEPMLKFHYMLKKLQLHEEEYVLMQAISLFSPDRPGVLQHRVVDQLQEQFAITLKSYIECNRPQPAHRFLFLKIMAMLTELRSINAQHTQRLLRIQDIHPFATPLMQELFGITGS
Chain of Peroxisome proliferator-activated receptor gamma (Homo sapiens) (P37231 whole entry, looked up, the tested form may be a part): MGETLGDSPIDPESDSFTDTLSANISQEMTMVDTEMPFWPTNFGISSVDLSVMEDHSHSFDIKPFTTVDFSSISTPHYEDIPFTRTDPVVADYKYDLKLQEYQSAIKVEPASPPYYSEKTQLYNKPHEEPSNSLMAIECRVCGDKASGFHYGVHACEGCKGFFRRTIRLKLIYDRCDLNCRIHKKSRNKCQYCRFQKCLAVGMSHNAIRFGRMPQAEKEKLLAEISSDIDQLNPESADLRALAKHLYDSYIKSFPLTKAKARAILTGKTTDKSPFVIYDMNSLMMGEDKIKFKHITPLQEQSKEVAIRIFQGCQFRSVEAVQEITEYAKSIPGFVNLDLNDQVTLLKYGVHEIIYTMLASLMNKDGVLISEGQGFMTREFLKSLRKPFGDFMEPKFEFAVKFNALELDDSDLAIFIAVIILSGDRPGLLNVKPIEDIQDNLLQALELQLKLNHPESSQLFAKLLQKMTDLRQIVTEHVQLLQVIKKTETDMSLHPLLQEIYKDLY
Chain of human Retinoic Acid Receptor gamma (RARg), RARG (gene 5916) (P13631 whole entry, looked up, the tested form may be a part): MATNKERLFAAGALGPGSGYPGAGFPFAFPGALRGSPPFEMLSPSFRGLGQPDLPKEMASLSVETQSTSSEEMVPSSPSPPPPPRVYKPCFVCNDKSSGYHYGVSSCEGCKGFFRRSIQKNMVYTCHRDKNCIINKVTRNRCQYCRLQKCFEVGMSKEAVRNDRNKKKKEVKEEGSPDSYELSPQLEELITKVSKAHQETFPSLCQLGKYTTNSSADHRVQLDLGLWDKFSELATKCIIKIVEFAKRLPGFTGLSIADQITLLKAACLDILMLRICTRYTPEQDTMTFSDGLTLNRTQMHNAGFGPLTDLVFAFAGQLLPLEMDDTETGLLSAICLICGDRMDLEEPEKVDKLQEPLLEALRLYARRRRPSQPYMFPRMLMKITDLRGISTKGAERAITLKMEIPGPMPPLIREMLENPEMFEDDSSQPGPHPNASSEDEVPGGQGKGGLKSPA
Chain of Retinoic acid receptor alpha (Homo sapiens) (P10276 whole entry, looked up, the tested form may be a part): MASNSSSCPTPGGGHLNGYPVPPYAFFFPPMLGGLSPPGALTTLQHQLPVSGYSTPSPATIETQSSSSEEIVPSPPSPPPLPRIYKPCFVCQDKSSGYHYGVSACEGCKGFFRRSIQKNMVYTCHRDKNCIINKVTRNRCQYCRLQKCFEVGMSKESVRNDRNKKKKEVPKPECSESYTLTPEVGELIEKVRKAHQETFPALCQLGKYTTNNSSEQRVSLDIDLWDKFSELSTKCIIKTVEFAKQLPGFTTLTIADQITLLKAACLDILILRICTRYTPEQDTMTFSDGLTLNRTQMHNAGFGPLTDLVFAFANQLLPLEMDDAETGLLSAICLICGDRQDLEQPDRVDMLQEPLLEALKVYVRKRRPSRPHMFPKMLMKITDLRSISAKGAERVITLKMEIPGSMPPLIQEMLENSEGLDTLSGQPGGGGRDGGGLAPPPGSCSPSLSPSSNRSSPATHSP
Chain of Cellular tumor antigen p53 (Homo sapiens) (P04637 whole entry, looked up): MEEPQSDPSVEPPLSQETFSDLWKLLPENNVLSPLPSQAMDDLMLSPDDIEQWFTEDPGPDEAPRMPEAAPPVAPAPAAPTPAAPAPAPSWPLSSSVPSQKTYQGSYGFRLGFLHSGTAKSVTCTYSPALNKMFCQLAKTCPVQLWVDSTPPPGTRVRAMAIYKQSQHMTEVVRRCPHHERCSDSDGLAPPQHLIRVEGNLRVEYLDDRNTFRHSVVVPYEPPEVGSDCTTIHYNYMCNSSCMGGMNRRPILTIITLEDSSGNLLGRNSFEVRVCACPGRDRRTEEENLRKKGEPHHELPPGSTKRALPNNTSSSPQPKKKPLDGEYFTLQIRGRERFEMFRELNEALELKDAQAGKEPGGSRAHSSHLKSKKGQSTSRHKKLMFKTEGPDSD
Chain of human Peroxisome Proliferator-activated Receptor alpha (PPARa), PPARA (gene 5465) (Q07869 whole entry, looked up, the tested form may be a part): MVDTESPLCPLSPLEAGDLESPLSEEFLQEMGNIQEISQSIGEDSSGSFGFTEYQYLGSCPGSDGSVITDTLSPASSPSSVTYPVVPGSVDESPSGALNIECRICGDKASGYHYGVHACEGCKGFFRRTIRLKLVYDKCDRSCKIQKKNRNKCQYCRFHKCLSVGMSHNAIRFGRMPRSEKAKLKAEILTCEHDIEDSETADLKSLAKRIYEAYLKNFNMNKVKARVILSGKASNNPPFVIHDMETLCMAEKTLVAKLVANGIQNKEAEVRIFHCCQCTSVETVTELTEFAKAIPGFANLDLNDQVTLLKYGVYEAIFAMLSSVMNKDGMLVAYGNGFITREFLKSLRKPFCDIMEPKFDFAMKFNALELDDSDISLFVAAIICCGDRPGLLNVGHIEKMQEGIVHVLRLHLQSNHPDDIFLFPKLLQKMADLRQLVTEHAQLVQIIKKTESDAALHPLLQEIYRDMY

Take `O=CCCl`: the AC50 in [1] was 32.7 µM (active); in assay [2], 23.6 µM (active); in [3], 26 µM (active). Further, the outcome in assay [4], in [5], in [6], in assay [7], in assay [8] and in [9] was inactive. The compound was called inactive in [10].
As to `CCN(N=O)C(N)=O`, the outcome in [1], in [2], in assay [3], in [4], in assay [5] and in [6] was inactive. Moreover, the call in assay [7], in [8], in assay [11] and in [10] was inactive.
For the compound `COC(F)(C(F)(F)C(F)(F)F)C(F)(C(F)(F)F)C(F)(F)F` (stereo not drawn), the call in [1], in assay [2], in [3], in assay [4], in assay [12] and in assay [6] was inactive. In addition, the compound was classed as inactive in [7], in assay [8], in [11], in assay [9] and in assay [13].
On to `CCCCS(=O)(=O)Cl`, for which the compound was classed as inactive in assay [1], in assay [2], in assay [3], in [4], in [12] and in [11]. For the same compound, the compound was called inactive in assay [13].
Consider `BrCc1ccc(Br)cc1`, for which the call in [1], in assay [2], in assay [3], in assay [4], in assay [12] and in assay [8] was inactive. For the same compound, the outcome in [11], in assay [13] and in assay [10] was inactive.
As for `CC(C)(c1ccccc1)c1cc(-n2nc3ccccc3n2)c(O)c(C(C)(C)c2ccccc2)c1`, the outcome in assay [1], in assay [2], in assay [3], in assay [4], in [12] and in [11] was inactive. The result in assay [9] and in assay [13] was inactive.
With `CCNc1nc(NCC)nc(SC)n1`, the outcome in assay [1], in assay [2], in [3], in assay [4], in [6] and in assay [7] was inactive. The result in [8], in assay [11] and in assay [9] was inactive.
For `OC(c1ccc(Cl)cc1)(c1ccc(Cl)cc1)c1cccnc1`, the call in assay [1], in [3], in assay [4], in [12], in [8] and in [11] was inactive. In addition, in assay [10], the outcome was inactive. In addition, the AC50 in assay [2] is 11.1 µM (active).
As for `CC(C)CP(=S)(S)CC(C)C`, the result in assay [1], in assay [2], in assay [3], in assay [4], in assay [6] and in assay [7] was inactive. For the same compound, the compound was called inactive in [8], in assay [9], in assay [14] and in assay [10]. The AC50 in assay [11] is 59.1 µM (active).
Consider `ClCCCCl`, for which the compound was classed as inactive in assay [1], in assay [2], in [3], in assay [4], in assay [12] and in assay [11]. Further, the call in assay [13] and in assay [10] was inactive.
In the case of `Brc1c(Br)c(Br)c(Oc2c(Br)c(Br)c(Br)c(Br)c2Br)c(Br)c1Br`, the result in assay [1], in assay [2], in assay [3], in assay [4], in assay [12] and in assay [7] was inactive. For the same compound, the compound was classed as inactive in [8], in assay [11], in assay [9], in assay [14], in [13] and in assay [10].
